Test results from PubChem BioAssay (Tox21).
Results filed as inconclusive are left out. A call without a number means that no potency is given here. Unmarked numbers belong to inactive results. The source made the active and inactive calls. Unless noted, calls follow the shape of the full dose curve.

What was measured:
[1] = qHTS assay to identify small molecule agonists of the vitamin D receptor (VDR) signaling pathway - cell viability counter screen (AID 743224; active = well fitted cell-killing curve with a large enough effect in the repeat runs; also: series mostly up to about 63 µM; nearly all actives have a fitted effect of over 50% in size)
How it was run: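 VDR-bla cells, 4 h after plating, exposed to compounds for 16 h at 37C; viability then read in the same wells as CellTiter-Glo luminescence after 30 min at room temperature, following the bla FRET read.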

[2] = qHTS assay to identify small molecule antagonists of the vitamin D receptor (VDR) signaling pathway - cell viability counter screen (AID 743225; active = well fitted cell-killing curve with a large enough effect in the repeat runs; also: nearly all actives have a fitted effect of over 50% in size; also: potency is read from the fitted curve at half-maximal effect)
How it was run: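 VDR-bla HEK 293T cells, 4 h pre-incubation at 37C, then compound plus 1-alpha,25-dihydroxyvitamin D3 (3 nM final) for 16 h. After the beta-lactamase FRET read, CellTiter-Glo was added to the same wells; luminescence after 30 min at room temperature.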

[3] = qHTS assay to identify small molecule agonists of the NFkB signaling pathway (AID 1159509; active = well fitted curve in the direction sought with a large enough effect in the signal ratio in the repeat runs, not every such curve was filed as active; the % refers to the signal ratio; also: series mostly up to about 61 µM)
How it was run: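 NFkB-bla ME-180 cells with a beta-lactamase reporter under an NF-kB response element were plated overnight, treated with compounds in DMSO for 5 hr at 37 C, then loaded with FRET substrate for 1.5 hr at room temperature.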

[4] = qHTS assay to identify small molecule agonists of the NFkB signaling pathway - cell viability counter screen (AID 1159515); also: series mostly up to about 61 µM; nearly all actives have a fitted effect of over 55% in size
How it was run: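 NFkB-bla ME-180 cells, 2,000/well, plated overnight at 37 C; compound added for 5 hr at 37 C. Viability read in the same wells as the bla reporter, by CellTiter-Glo luminescence after 30 min at room temperature.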

[5] = qHTS assay to identify small molecule agonists of the endoplasmic reticulum stress response signaling pathway (AID 1159516; active = well fitted activation curve with a large enough effect in the signal ratio in the repeat runs, not every such curve was filed as active; the % refers to the signal ratio)
How it was run: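 CellSensor ESRE-bla HeLa cells, 1,500 per well, plated overnight, then exposed to compounds for 5 hr at 37 C. Beta-lactamase reporter read with LiveBLAzer B/G FRET substrate after 2 hr at room temperature, 405 nm excitation, 460 and 530 nm emission.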

[6] = qHTS assay to identify small molecule agonists of the endoplasmic reticulum stress response signaling pathway - cell viability counter screen (AID 1159517);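 also: HeLa cells carrying an ER stress response element beta-lactamase reporter; series mostly up to about 61 µM; nearly all actives have a fitted effect of over 50% in size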
How it was run: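 Cells, HeLa ESRE-bla; density, 1,500/well; dosing, 5 hr at 37 C, 5% CO2; readout, CellTiter-Glo luminescence after 30 min RT.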

[7] = qHTS assay to identify small molecule antagonists of the retinoid-related orphan receptor gamma (ROR-gamma) signaling pathway - cell viability counter screen (AID 1159520; active = well fitted cell-killing curve with a large enough effect in the repeat runs; also: nearly all actives have a fitted effect of over 50% in size)
How it was run: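 Cytotoxicity was read from cellular ATP (CellTiter-Glo luminescence) after 16 hr at 37 C with 1 uM doxycycline induction. The inducer was added 2 hr after compound transfer to Tet-on ROR gamma CHO cells.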

[8] = qHTS assay to identify small molecule agonists of the AP-1 signaling pathway - cell viability counter screen (AID 1159525); also: nearly all actives have a fitted effect of over 55% in size
How it was run: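 Luminescent ATP readout (Cell Titer Glo, 30 min RT), normalised to DMSO and tetra n-octyl ammonium bromide controls. Cells were ME-180 AP-1-bla in 0.5% dialyzed FBS Opti-MEM, with a 5 h, 37 °C compound exposure.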

[9] = qHTS assay to identify small molecule agonists of the AP-1 signaling pathway (AID 1159526)

## CCCC(=O)O[C@]1(C(=O)COC(=O)CC)CC[C@H]2[C@@H]3CCC4=CC(=O)CC[C@]4(C)[C@H]3[C@@H](O)C[C@@]21C
[1]
  Potency: inactive
[2]
  Potency: inactive
[3]
  outcome: inactive
[4]
  outcome: inactive
[5]
  outcome: inactive
[6]
  outcome: inactive
[7]
  activity, negative = cytotoxicity: 0.636% [at 19 µM]
[8]
  viability change, negative = cytotoxic: -0.096% [at 15.8 µM]
[9]
  activation: -6.02% [at 15.8 µM]

## CCC(C(=O)OCCOCCN(CC)CC)c1ccccc1 (stereo not given)
[1]
  Potency: inactive
[2]
  Potency: inactive
[3]
  outcome: inactive
[4]
  outcome: inactive
[5]
  outcome: inactive
[6]
  outcome: inactive
[7]
  Potency: inactive
[8]
  outcome: inactive
[9]
  outcome: inactive

## COC(=O)[C@@H]1CC2=CC(=O)CC[C@]2(C)[C@@]23O[C@@H]2C[C@@]2(C)[C@@H](CC[C@@]24CCC(=O)O4)[C@H]13
[2]
  Potency: inactive
[3]
  outcome: inactive
[4]
  outcome: inactive
[5]
  outcome: inactive
[6]
  outcome: inactive
[7]
  Potency: inactive
[8]
  outcome: inactive
[9]
  outcome: inactive

## CC(C)CCCCCOC(=O)CCCCC(=O)OCCCCCC(C)C
[1]
  Potency: inactive
[2]
  Potency: inactive
[3]
  outcome: inactive
[4]
  outcome: inactive
[5]
  outcome: inactive
[6]
  outcome: inactive
[7]
  Potency: inactive
[8]
  outcome: inactive
[9]
  outcome: inactive

## CC(=O)N(c1onc(C)c1C)S(=O)(=O)c1ccc(N)cc1
[1]
  Potency: inactive
[2]
  Potency: inactive
[3]
  outcome: inactive
[4]
  outcome: inactive
[5]
  outcome: inactive
[6]
  outcome: inactive
[7]
  Potency: inactive
[8]
  outcome: inactive
[9]
  outcome: inactive

## CN1CCCN=C1/C=C/c1cccs1
[1]
  Potency: inactive
[2]
  Potency: inactive
[3]
  outcome: inactive
[4]
  outcome: inactive
[5]
  outcome: inactive
[6]
  outcome: inactive
[7]
  Potency: inactive
[8]
  outcome: inactive
[9]
  outcome: inactive

## COc1cc2c(cc1OC)-c1cc(=Nc3c(C)cc(C)cc3C)n(C)c(=O)n1CC2
[2]
  Potency: inactive
[3]
  outcome: inactive
[4]
  outcome: inactive
[5]
  outcome: inactive
[6]
  outcome: inactive
[7]
  Potency: inactive
[8]
  outcome: inactive
[9]
  outcome: inactive

## [O]=[Bi]
[2]
  viability change, negative = cytotoxic: -2.19% [at 6.95 µM]
[3]
  activation: -0.308% [at 6.95 µM]
[4]
  activity, negative = cytotoxic: 3.69% [at 6.95 µM]
[5]
  activation: -0.917% [at 6.95 µM]
[6]
  activity change, negative = cytotoxicity: 9.83% [at 6.95 µM]
[7]
  activity, negative = cytotoxicity: 7.56% [at 8.39 µM]
[8]
  viability change, negative = cytotoxic: 2.46% [at 6.97 µM]

## N#C/C(=C1/SC[C@@H](c2ccc(Cl)cc2Cl)S1)n1ccnc1
[3]
  outcome: inactive
[4]
  outcome: inactive
[5]
  outcome: inactive
[6]
  outcome: inactive
[7]
  Potency: inactive
[9]
  outcome: inactive

## CCc1cccc(N(C)C(N)=Nc2cccc3ccccc23)c1
[2]
  Potency: inactive
[3]
  outcome: inactive
[4]
  outcome: inactive
[5]
  outcome: inactive
[6]
  outcome: inactive
[7]
  Potency: inactive
[8]
  outcome: inactive

## O=C(O)c1ccc(CO)o1
[1]
  Potency: inactive
[2]
  Potency: inactive
[3]
  outcome: inactive
[4]
  outcome: inactive
[5]
  outcome: inactive
[6]
  outcome: inactive
[7]
  Potency: inactive
[8]
  outcome: inactive
[9]
  outcome: inactive

## CCCCCCCCCCOS(=O)(=O)O
[1]
  Potency: inactive
[2]
  Potency: inactive
[3]
  outcome: inactive
[4]
  outcome: inactive
[5]
  outcome: inactive
[6]
  outcome: inactive
[7]
  Potency: inactive
[8]
  outcome: inactive

## CCOC(=O)C(C)Oc1ccc(Oc2nc3ccc(Cl)cc3o2)cc1 (stereo not given)
[1]
  Potency: inactive
[2]
  Potency: inactive
[3]
  outcome: inactive
[4]
  outcome: inactive
[5]
  outcome: inactive
[6]
  outcome: inactive
[7]
  Potency: inactive
[8]
  outcome: inactive
[9]
  outcome: inactive

## CN(C)C(=O)Nc1ccc(Oc2ccc(Cl)cc2)cc1
[1]
  Potency: inactive
[2]
  Potency: inactive
[3]
  outcome: inactive
[4]
  outcome: inactive
[5]
  outcome: inactive
[6]
  outcome: inactive
[7]
  Potency: inactive
[8]
  outcome: inactive
[9]
  outcome: inactive

## Cc1occc1C(=O)Nc1ccc(C(=O)N2CCC(F)(F)/C(=C\C(=O)N3CCC(N4CCCCC4)CC3)c3ccccc32)cc1
[1]
  Potency: inactive
[2]
  Potency: inactive
[3]
  outcome: inactive
[4]
  outcome: inactive
[5]
  outcome: inactive
[6]
  outcome: inactive
[7]
  Potency: inactive
[8]
  outcome: inactive

## CN1CCN(CCCN2c3ccccc3Sc3ccc(S(=O)(=O)N(C)C)cc32)CC1
[2]
  Potency: 23.9 µM (active)
[3]
  outcome: inactive
[4]
  outcome: inactive
[5]
  outcome: inactive
[6]
  outcome: inactive
[7]
  Potency: inactive
[8]
  outcome: inactive
[9]
  outcome: inactive

## Cc1cc(C(=C2C=CC(=Nc3ccc(S(=O)(=O)O)cc3S(=O)(=O)O)C=C2)c2ccc(Nc3ccc(S(=O)(=O)O)cc3)cc2)ccc1N
[1]
  Potency: inactive
[2]
  Potency: inactive
[3]
  outcome: inactive
[4]
  outcome: inactive
[5]
  outcome: inactive
[6]
  outcome: inactive
[7]
  Potency: inactive
[8]
  outcome: inactive
[9]
  outcome: inactive

## CC(C)CCCCCCOC(=O)CCCCC(=O)OCCCCCCC(C)C
[1]
  Potency: inactive
[2]
  Potency: inactive
[3]
  outcome: inactive
[4]
  outcome: inactive
[5]
  outcome: inactive
[6]
  outcome: inactive
[7]
  Potency: inactive
[8]
  outcome: inactive

## CC(C)=CC=O
[1]
  Potency: inactive
[2]
  Potency: inactive
[3]
  outcome: inactive
[4]
  outcome: inactive
[5]
  outcome: inactive
[6]
  outcome: inactive
[7]
  Potency: inactive
[8]
  outcome: inactive
[9]
  outcome: inactive

## CC(=O)CC(c1ccc([N+](=O)[O-])cc1)c1c(O)c2ccccc2oc1=O (stereo not given)
[1]
  Potency: inactive
[2]
  Potency: inactive
[3]
  outcome: inactive
[4]
  outcome: inactive
[5]
  outcome: inactive
[6]
  outcome: inactive
[7]
  Potency: inactive
[8]
  outcome: inactive
[9]
  outcome: inactive

## O=S1OCCO1
[1]
  Potency: inactive
[2]
  Potency: inactive
[3]
  outcome: inactive
[4]
  outcome: inactive
[5]
  outcome: inactive
[6]
  outcome: inactive
[7]
  Potency: inactive
[8]
  outcome: inactive
[9]
  outcome: inactive

## CC1CC(=O)NN=C1c1ccc(NCC(C)(C)NCC(O)COc2cc(Cl)ccc2C#N)cc1 (stereo not given)
[1]
  Potency: inactive
[2]
  Potency: inactive
[3]
  outcome: inactive
[4]
  outcome: inactive
[5]
  outcome: inactive
[6]
  outcome: inactive
[7]
  Potency: inactive
[8]
  outcome: inactive

## CC#N
[1]
  Potency: inactive
[2]
  Potency: inactive
[3]
  outcome: inactive
[4]
  outcome: inactive
[5]
  outcome: inactive
[6]
  outcome: inactive
[7]
  Potency: inactive
[8]
  outcome: inactive
[9]
  outcome: inactive

## CCn1cc(C(=O)O)c(=O)c2cc(F)c(N3CCNCC3)nc21
[1]
  Potency: inactive
[2]
  Potency: inactive
[3]
  outcome: inactive
[4]
  outcome: inactive
[5]
  outcome: inactive
[6]
  outcome: inactive
[7]
  Potency: inactive
[8]
  outcome: inactive
[9]
  outcome: inactive

## CC1=CC(O)CC(C)(C)C1 (stereo not given)
[1]
  Potency: inactive
[2]
  Potency: inactive
[3]
  outcome: inactive
[4]
  outcome: inactive
[5]
  outcome: inactive
[6]
  outcome: inactive
[7]
  Potency: inactive
[8]
  outcome: inactive
[9]
  outcome: inactive

## CCC(C)=O
[1]
  Potency: inactive
[2]
  Potency: inactive
[3]
  outcome: inactive
[4]
  outcome: inactive
[5]
  outcome: inactive
[6]
  outcome: inactive
[7]
  Potency: inactive
[8]
  outcome: inactive
[9]
  outcome: inactive
